# The full list was thinned out, with hits kept by preference.
# Tgondii IFNg: inhibitors of Toxoplasma gondii growth with IFN-gamma. Toxoplasma gondii growth in IFN-gamma-treated host cells; hits give low values. activity change, negative = inhibition, % (test concentration not listed). 69,000 compounds, 3.8% hits; in the data active means activity change below about -70%, passing the limit was not always enough;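 further: host cells are HeLa cells infected with Toxoplasma gondii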
# Starred values were filed as active, the others as inactive; i = inactive.
SMILES,Tgondii IFNg
Cc1ccc(-c2nc(CCNC(=O)c3ccc(C(F)(F)F)cc3)cs2)cc1,i
O=C(c1n[nH]c2c1CCC2)N1C[C@@H]2[C@H](C1)[C@H]1CC[C@@H]2O1,3.8
Cc1nc2ccc(Cl)cn2c1C(=O)N1CC2(CCNCC2)CC1C(=O)O (configuration not stated),-6.3
COc1ccc(CN2CCC3(CCN(S(=O)(=O)Cc4ccccc4)C3)C2)cc1F (configuration not stated),-1.4
NC(=O)c1[nH]cnc1O,7.3
NC(=O)c1csc(-c2cccc(C(=O)O)c2)n1,-2.4
Cc1ccccc1-c1noc(CNC(=O)C2CC(C(C)C)=NO2)n1 (configuration not stated),-36.7
COc1cc2cc(CNc3ccc(N4CCN(C)CC4)cc3)c(=O)[nH]c2cc1OC,-18.2
COc1ccccc1Oc1ccc(NS(=O)(=O)NCc2ccccc2)cc1,-52.6
OC1(C(F)(F)F)CC(c2nccs2)=NN1 (configuration not stated),-13.1
CCOc1ccc(C(=O)NCCc2sc(-c3ccc(Cl)cc3)nc2C)cc1,-81.9*
Cc1oc(-c2ccccc2)nc1CN1C(=O)C(O)(c2cccc(F)c2)c2ccccc21 (configuration not stated),-105.1*
CCSc1nc(CC(=O)N(C)Cc2csc(C(C)C)n2)cs1,0.2
COc1ccc(C2(C(=O)N3CC(c4cccnc4)C3)CC2(C)C)cc1 (configuration not stated),-5.7
Cn1c2ccccc2c2c3c(c4c5ccccc5n(CCC#N)c4c21)CNC3=O,-62.5
O=C(Nc1cccc2ccccc12)OC1CCS(=O)(=O)C1 (configuration not stated),27.7
CC(C)c1ccc2c(c1)CCC1C(C)(C(N)=O)CCCC21C (configuration not stated),-71.9*
O=C(Cn1ncc2c(N3CCCCCC3)ncnc21)NCc1ccc(C(F)(F)F)cc1,-81.9*
Cc1nc(-c2ccc(Cl)cc2)sc1CCNS(=O)(=O)c1ccccc1F,-71.9*
COc1ccc(-c2nc(N3CCc4ccccc4C3)c3ccccc3n2)cc1,63.2
Cc1ccc(Nc2nc(N)nc(CSc3nc4ccccc4s3)n2)cc1,-64.3
COc1ccc(CCN(C)CCCC(C#N)(c2cc(OC)c(OC)c(OC)c2)C(C)C)cc1OC (configuration not stated),-47.3
CN(Cc1cnc(-c2ccccn2)nc1)Cc1cccc2ncccc12,-0.1
CCn1c(SCc2cccnc2)nnc1C1CCCN(S(C)(=O)=O)C1 (configuration not stated),-20.8
C[C@H](CO)N1C[C@H](C)[C@H](CN(C)C(=O)[C@@H](Cc2ccccc2)N(C)C)OCc2ccccc2-c2c(n(C)c3ccccc23)C1=O,-71.8*
SMILES,Tgondii IFNg
Cc1ccc(NC(=O)c2sc3nc(-c4cc5cc(Cl)ccc5oc4=O)[nH]c(=O)c3c2C)c(C)c1,-16.3
c1ccc(CCNCC2Cn3nncc3CO2)cc1 (configuration not stated),-11.7
O=C1CCC2C(CCN2Cc2ccccc2)N1CC1CCOCC1 (configuration not stated),i
Cc1cc(C)cc(C(=O)N2CCC3(CC2)NC(=O)c2ccccc2N3C)c1,-51.2
COc1ccc(CCN(C)CCc2ccc(OC)c(OC)c2)cc1OC,4.6
COCCN1C[C@@H]2CN(S(=O)(=O)Cc3ccccc3)C[C@H]2C1=O,9.7
COc1cccc(-c2nc3c(s2)CN(S(=O)(=O)c2cc(C)ccc2C)CC3)c1,-101.9*
COc1ccc(S(=O)(=O)N(C)C[C@H]2Oc3ccc(NC(=O)Nc4ccc(C(F)(F)F)cc4)cc3C(=O)N([C@H](C)CO)C[C@@H]2C)cc1,-42.0
COc1ccc(-c2nc(CN(c3ccc(OC)cc3)S(=O)(=O)c3ccc(OC)cc3)c(C)o2)cc1,-39.2
CC(C)CN1CC[C@H]2[C@@H]1CCN2S(=O)(=O)c1cccs1,-4.4
Cc1cccc(CN2CCOC(CCCC(C)C)C2)n1 (configuration not stated),-8.8
C=CC(=O)N1CCCCC1,14.7
CC(C)CN1C(=O)CCc2cc(NS(=O)(=O)c3ccc(F)cc3F)ccc21,-4.2
COc1ccc(C(=O)N2CCc3nc(CNC(=O)C4CCC4)n(C)c3C2)cn1,43.9
FC(F)(F)c1ccc(-c2nnc(COc3ccccc3Cl)o2)cc1,20.7
CCC(C)Nc1nc(-c2ccc(Cl)cc2)nc2ccccc12 (configuration not stated),-43.0
CC(Cc1cnccn1)NC(=O)c1cccc(CC2CCNCC2)c1 (configuration not stated),-4.9
Cc1ccc(F)cc1S(=O)(=O)N1CCC2(CC1)Nc1ccc(Cl)cc1-n1cccc12,13.4
CCS(=O)(=O)N1CCC2(CC1)OC(=O)C(C)=C2C(=O)NCCCN1CCCC(C)C1 (configuration not stated),18.5
Cc1ccccc1C(=O)Nc1ccc(-c2nc(Cn3nc(C)c(C)c3C)c(C)o2)cc1,-97.0*
Cc1ccc(Cn2c(CN3CCC(C(=O)NCc4ccccn4)CC3)cc3ccccc32)cc1,1.6
Cc1c(C(=O)Cn2ccnc2)sc2ccc(Cl)cc12,-18.2
Cc1ccc(S(=O)(=O)Nc2ccc3c(c2)C(=O)N([C@@H](C)CO)C[C@@H](C)[C@@H](CN(C)Cc2ccc(C(F)(F)F)cc2)O3)cc1,-16.5
COc1ccc2cc(CN3CCOC(C)(C(N)=O)C3)ccc2c1 (configuration not stated),69.3
O=C(O)C1CC(N2CCCC2)CCN1C(=O)Cc1ccsc1 (configuration not stated),-0.8
SMILES,Tgondii IFNg
CCOC(=O)Cc1ccc(NC(=O)N2CCC3(CC2)c2cccn2-c2ccc(C)cc2N3CC)cc1,-35.1
O=C(O)c1cccc(CC2CCN(C(=O)Cc3cccnc3)CC2)c1,-50.9
CC(=O)C1(O)Cc2c(O)c3c(c(O)c2C(OC2CC(N)C(O)C(C)O2)C1)C(=O)c1c(O)cccc1C3=O (configuration not stated),-79.0*
CCS(=O)(=O)N1CCC2(CC1)OC(=O)C(C)=C2C(=O)NCCCN1CCOCC1,44.2
Cc1oc(-c2ccc(NC(=O)c3cccc(N(C)C)c3)cc2)nc1Cn1cccn1,-86.2*
CN1CCN(C(=O)C2CC23C(=O)N(C)c2ccccc23)CC1 (configuration not stated),-11.1
COc1ccc(-c2noc(COc3cccnc3N)n2)cc1,-52.4
Cc1ccccc1-c1ncc(CN(C)Cc2cccc3ncccc23)cn1,-88.6*
O=C(CC1CCCCC1)N1CCc2cc(S(=O)(=O)NC3CCCC3)ccc21,12.3
FC(F)(F)c1ccnc(NCCNc2ncccc2C(F)(F)F)n1,49.3
CCc1noc(-c2cc(=O)n(CC(=O)NCc3ccc(SC)cc3)c3ccccc23)n1,-4.5
CN1C(=O)CCc2cc(NC(=O)C(F)(F)F)ccc21,6.1
Cc1nc(CN2CCOCC3(CNCCO3)C2)cs1 (configuration not stated),-89.8*
CC1(C(=O)N2CCC(c3n[nH]c(=O)n3-c3ccccc3)CC2)CCCCO1 (configuration not stated),33.3
Cc1cnccc1-c1cn(C)nc1-c1cccc(CNC(=O)Cc2cccnc2)c1,-19.3
Cc1ccc(NC(=O)CC(=O)N(C)Cc2sccc2C)cc1,9.1
NCCC(=O)N1c2ccccc2Sc2ccccc21,32.4
O=C(c1cccc(F)c1)N1CCc2c([nH]c3ccccc23)C1c1ccccc1 (configuration not stated),-46.3
Cc1oc(C2CCN(C(=O)c3ccc4c(c3)OCO4)CC2)nc1C(=O)N1CCSCC1,-35.8
C(=C\c1cccc(N2CCNCC2)n1)/c1ccccc1,-77.8*

# Compound activity from PubChem BioAssay.
